# Source: PubChem
# Most compounds without a hit are left out; they make up all but 2.1% or so of the library.
# ERAP1 inh: inhibitors of human ERAP1 aminopeptidase; recombinant ERAP1, Leu-AMC fluorescence, 60 min; inhibition, % at 10.7 µM; actives 0.15% (n = 340,000);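 active means mean replicate inhibition of at least 30%, or all replicates individually reaching that 30% level; inactive means mean below 30% and not every replicate reaching it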;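 further: 0% = neutral control wells and 100% = L-leucinethiol positive control wells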
# CFTR F508del cor: correctors of CFTR F508del function in bronchial epithelial cells; AID 720511; actives 0.36% (n = 350,000); CFBE cells, YFP halide quenching; stimulated with forskolin plus potentiator P3; % fluorescence drop versus neutral controls; activity (quench increase), % at 7.58 µM;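 active means mean added fluorescence quench of at least 8% versus neutral control, with both replicates also reaching 8%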;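 further: cells transiently co-express mutant CFTR-F508del with the halide-sensitive YFP; corrector assay measuring rescue of mutant channel to the surface after 24 h compound exposure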
# PvdQ acylase: blocks Pseudomonas aeruginosa PvdQ acylase activity; inhibition, % at 10 µM; actives 0.063% (n = 340,000); purified PvdQ acylase, fluorescence plate reader; AID 488965; in the data active means inhibition above about 30%, passing the limit was not always enough;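 further: 0% = vehicle neutral wells and 100% = reference inhibitor wells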
# ARNT-TACC3 inh: ARNT/TACC3 interaction disruption. AlphaScreen His-ARNT PAS-B/GST-TACC3 binding, luminescence; TACC3 fragment carries E629A point mutation. actives 0.66% (n = 390,000). inhibition, % at 9.99 µM;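 active means mean inhibition of replicates at least 50% and at least half of replicates each reaching 50%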;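 further: 0% = complete ARNT plus TACC3 wells and 100% = ARNT alone without TACC3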
# Ecoli rRNA inh: inhibits bacterial ribosomal RNA function over humanized ribosomes. AID 720706. E. coli WT GFP vs humanized-ribosome RFP mutants, fluorescence, 24 h; active compounds read low; DMSO median 0, no signal -100. actives 1.6% (n = 350,000). GFP signal change (wild-type ribosome), % (concentration not given with the values);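 active means significant combined selectivity score with lowered wild-type GFP, culture density cut under 30%, mutant RFP and density less affected; inactive means any of these conditions unmet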
# Active calls of the source: *; x = no result shown.
SMILES,ERAP1 inh,CFTR F508del cor,PvdQ acylase,ARNT-TACC3 inh,Ecoli rRNA inh
O=C(Cc1ccc(Cl)cc1Cl)Nc1ccncc1,2,0,-7,-7,-25*
CC(C)Cc1ccc(C(C)C(N)=Nc2ccc(O)cc2)cc1 (stereo not given),4,0,-13,6,-44*
CN1C(=O)c2cc(NC(=O)Cc3cccs3)ccc2OC[C@@H]2O[C@@H](CC(=O)NCCc3ccncc3)CC[C@H]21,-2,x,x,-3,1
O=c1oc(=S)oc2c1[C@H](c1ccc(Cl)cc1)O[C@H](C1CC1)C2,1,2,x,x,-43*
O=C(/C=C/Nc1ccccc1Oc1ccccc1)c1ccco1,-1,-2,0,11,-32*
O=C(COc1ccc2ccccc2c1)Nc1nccs1,-3,1,2,-6,-22*
CC1(C)Cc2c(sc3ncn(N)c(=N)c23)CO1,x,x,2,25,x
COc1ccc(/C=N\NC(=O)c2ccccc2F)cc1COc1ccc(F)cc1F,-2,3,-9,-1,-4
Cc1cccc(Oc2nc(-c3ccncc3)nc3ccccc23)c1,-2,0,-9,-5,-7
COc1cc(CNCc2ccccn2)ccc1OCc1ccc(Cl)c(Cl)c1,-8,0,6,42,-56
CCOC(=O)/C=C/c1c(OC)cccc1OC,2,-1,x,-4,x
CC(C)[C@@H](C(=O)N[C@@H](CCc1ccc(O)cc1)C(=O)O)N(C)C(=O)[C@H](CO)NC(=O)[C@@H](O)[C@H](N)CCCCCCCCl,62*,0,x,x,x
COCc1cc(C)nc(Sc2nc3c(c(=O)n(C)c(=O)n3C)n2C)c1C#N,31*,2,-10,-9,0
COc1ccc(S(=O)(=O)N(C)C[C@H]2Oc3ncc(C#CC4(O)CCCC4)cc3C(=O)N([C@@H](C)CO)C[C@H]2C)cc1,1,-2,x,-2,2
COc1ccc(NC(=S)NC(C)c2ccncc2)cc1OC (stereo not given),-1,0,1,0,4
COc1ccc(CCNC(=O)CO/N=C/c2cc3c(cc2Br)OCO3)cc1OC,4,1,-9,3,-36*
Cc1ccc(S(=O)(=O)Nc2cccc3c2O[C@@H](CN(C)Cc2ccc(C(=O)O)cc2)[C@H](C)CN([C@@H](C)CO)C3=O)cc1,3,0,x,-4,6
Cc1ccc(Cc2c(-c3ccc(C)cc3)nc3ccc(Cl)cn23)cc1,3,2,x,x,-10
Cc1cccc(NC(=O)c2cccc(C(=O)Nc3cccc(C)c3)n2)c1,x,-3,-2,-4,16
S=C(Nc1ccccn1)NC1CCCCC1,-1,-2,-9,2,-23*
C[C@H]1CN([C@@H](C)CO)C(=O)c2cccc(NS(=O)(=O)c3ccc(Cl)cc3)c2O[C@H]1CN(C)C,1,-1,x,-35,5
COc1ccc2c3c([nH]c2c1)[C@@H](CO)N(C)CC31CN(S(=O)(=O)c2cccc(F)c2)C1,x,-1,x,x,-3
O=C(C[n+]1cc(-c2ccccc2)n2c1CCCCC2)c1ccc(Cl)cc1,0,-3,-2,x,-40*
C[C@H](c1ccccc1)N1C[C@@H](COCc2ccccc2)Oc2cccc(F)c2S1(=O)=O,-2,3,x,x,4
CCN(CC)S(=O)(=O)c1ccc(N2CCCC2)c(NC(=O)Cc2ccccc2)c1,x,-1,-7,3,-3
SMILES,ERAP1 inh,CFTR F508del cor,PvdQ acylase,ARNT-TACC3 inh,Ecoli rRNA inh
CCOc1ccc2c(c1)[N+](C)(C)C(C)(C)C=C2C,41*,-2,6,x,-1
CCN(Cc1cnn(C)c1)C(=O)c1cc(COc2ccc3c(c2)CCCC3)on1,3,1,-3,-1,-49
CCCc1cc(C(=O)Nc2cccc3ccccc23)n(C)n1,-3,0,-13,-1,-30*
NC(=O)NC(c1ccccc1)c1cccc2ccccc12 (stereo not given),2,3,-4,-4,-33*
CCOC(=O)c1cc(-c2ccc3c(c2)OCCO3)n[nH]1,-3,2,2,-7,-32*
Cc1cccc(OCCC(=O)N(C)CC(=O)Nc2cccc3ccccc23)c1,1,x,8,-2,-20*
Cc1noc(C)c1NC(=O)NCC[C@H]1CC[C@@H](NC(=O)Nc2cccc(F)c2)[C@@H](CO)O1,1,0,x,4,-2
